Laboratory results published in PubChem BioAssay (NCATS).
Results filed as inconclusive are left out. Where a call stands in place of a potency, no number is given. Values without a mark were called inactive. Active and inactive are the calls of the source. Calls follow the shape of the dose curve; as a rule, active = well fitted cell-killing curve with a large enough effect; inconclusive = small, poorly fitted or top-dose-only effect, or effect the other way; inactive = flat fitted curve, though single readings scatter. *1 amine or outer side, *2 acyl side, *3 side chain or, on linkers, in order; H or OH if unused. Where a SMILES comes first, the peptide text is derived from it. [ ]: non-standard residue; d: D form. X13 = O=C(C(CC(O)CO)O[*:1])[*:2]; NMeV = CN[CH](C(=O)O)C(C)C; NMeA = CN[CH](C)C(=O)O; βAla = NCCC(=O)O

System: OV90
Experiment: Primary qHTS to identify gynecologic anti-cancer compounds using libraries of approved drugs and bioactive compounds (AID 1345084); also: nearly all actives have a fitted effect of over 55% in size
Conditions: Gynecologic cancer cell panel viability, ATPlite luminescence, 48 h; series mostly up to 57.5 µM
Procedure, shortened: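 Five-point cytotoxicity, 48 h drug exposure at 37 C, 5% CO2, on cells seeded 16 h beforehand. ATP content read by ATPlite luminescence.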

Row | Compound | Potency | activity change, negative = cytotoxicity
1 | CC(C)CC(=O)OC[C@@]1(O)C[C@@]23CC[C@H]4[C@@](C)(CCC[C@@]4(C)C(=O)O)[C@@H]2CC[C@@H]1C3 | inactive | 
2 | C=C[C@H]1[C@H](O[C@@H]2O[C@H](CO)[C@@H](O)[C@H](O)[C@H]2O)OC=C(C(=O)OC)[C@H]1CC=O | inactive | 
3 | C=C1C(=O)OC2CC(COC(=O)C(C)C)=C(C(C)CCCOC(C)=O)[C@@H](OC(C)=O)C12 (stereo partly specified) | inactive | 
4 | CC1=C2C(=O)C=C(CO[C@@H]3O[C@H](CO)[C@@H](O)[C@H](O)[C@H]3O)[C@@H]2[C@H]2OC(=O)[C@H](C)[C@@H]2[C@@H](O)C1 | inactive | 
5 | C=C1C(=O)O[C@@H]2CC(C)=C([C@@H](C)CCCOC(C)=O)[C@@H](O)[C@H]12 | inactive | 
6 | CC1=COC(OC2OC(CO)C(O)C(O)C2O)C2C(CO)CC(OC(=O)/C=C/c3ccc(O)cc3)C12 (stereo unspecified) | inactive | 
7 | COc1cccc(OC)c1-c1ccc(C[C@H](NC(=O)c2c(Cl)cccc2Cl)C(=O)O)cc1 | inactive | 
8 | C/C=C/C(=O)OC1/C=C/C(O)C(OC(C)=O)CCC(=O)OC1C (stereo unspecified) | inactive | 
9 | CC1(C)[C@H]2C[C@H](C/C=C\CCCC(=O)O)[C@@H](NC(=O)c3csc4ccc(O)cc34)[C@@H]1C2 | inactive | 
10 | CC(=O)/C=C/C1C(C)CC(O[C@@H]2O[C@H](CO)[C@@H](O)[C@H](O)[C@H]2O)CC1(C)C (stereo partly specified) | inactive | 
11 | COC(=O)c1ccccc1O[C@@H]1O[C@H](CO[C@@H]2OC[C@@H](O)[C@H](O)[C@H]2O)[C@@H](O)[C@H](O)[C@H]1O | inactive | 
12 | NC(Cc1c[nH]c2ccc(O)cc12)C(=O)O (stereo unspecified) | inactive | 
13 | CCN=C1N[C@@H]2[C@@H](O)[C@H](O)[C@@H](CO)O[C@@H]2S1 | inactive | 
14 | O=C(NC1CCN(CC(F)(F)F)CC1)c1ccc(-c2cccc(F)c2)nc1 | inactive | 
15 | COc1cc(/C=C/C(=O)O[C@H]2[C@@H]3C=CO[C@@H](O[C@@H]4O[C@H](CO)[C@@H](O)[C@H](O)[C@H]4O)[C@@H]3[C@@]3(CO)O[C@@H]23)ccc1O | inactive | 
16 | C[C@@H]1[C@H](O)[C@@H]2OC(=O)C3=C2[C@H](CCC3)[C@@]12C[C@@H](c1ccoc1)OC2=O | inactive | 
17 | CC1OC(OC2CCC3(C)C(CCC4(C)C3C=CC35OCC6(CCC(C)(C)CC63)CCC45C)C2(C)CO)C(OC2OC(CO)C(O)C(O)C2O)C(O)C1OC1OC(CO)C(O)C(O)C1O (stereo unspecified) |  | -14.8% [at 11.6 µM]
18 | CCC(C)C1NC(=O)C2CCCN2C(=O)C(CC(O)CO)OC(=O)CCNC(=O)C(C)N(C)C(=O)C(C(C)C)N(C)C1=O (stereo unspecified) (cyclo([X13]PI[NMeV][NMeA][βAla]); configuration not given here) | inactive | 
19 | CC(O)C(=O)/C=C/C=C/C(=O)OC1C=C2COC(=O)C2(O)C2(C)CCCC(C)(C)C12 (stereo unspecified) | inactive | 
20 | CC(C)C(O)(CO)CCO[C@@H]1O[C@H](CO[C@H]2OC[C@](O)(CO)[C@H]2O)[C@@H](O)[C@H](O)[C@H]1O (stereo partly specified) | inactive | 
21 | Nc1ncnc2c1ncn2[C@H]1O[C@@H](C(=O)N2CCN(CC(=O)Nc3cccc4c3CNC4=O)CC2)[C@H](O)[C@@H]1O | inactive | 
